These results are taken from PubChem BioAssay AID492953 (The Scripps Research Institute Molecular Screening Center, 2010).

Among all 340,000 compounds or so, about 4,200 (1.2%) were called active.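 How the source made its calls: active means inhibition above the mean of all tested compounds plus 3 SD (cut at about 24% in these data); inactive means the rest.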 Shown is part of a subset that was picked to be rich in actives.

For the test, the target named is Platelet-activating factor acetylhydrolase IB subunit alpha2 (Homo sapiens) (UniProt P68402). Description: PAFAH1B2 enzyme inhibitors, primary screen, biochemical, fluorescence polarization, human (AID 492953).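 Further: 0% = enzyme with DMSO and 100% = wells lacking PAFAH1B2.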 The following applies: recombinant PAFAH1B2, FP-rhodamine activity probe, at 3.39 µM, stronger effect = higher value.
Platelet-activating factor acetylhydrolase IB subunit alpha2 (Homo sapiens), sequence (P68402 whole entry, looked up): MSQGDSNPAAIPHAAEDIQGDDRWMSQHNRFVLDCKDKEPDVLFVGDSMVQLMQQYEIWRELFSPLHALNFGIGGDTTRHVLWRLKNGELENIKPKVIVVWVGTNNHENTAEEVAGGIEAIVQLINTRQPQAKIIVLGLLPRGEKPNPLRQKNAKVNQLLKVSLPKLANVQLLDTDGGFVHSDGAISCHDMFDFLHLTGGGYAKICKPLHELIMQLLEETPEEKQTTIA
Regarding `O=C(CC1CCCCC1)NCc1ccccc1`, the inhibition was 2.39% (inactive).

On to `Clc1ccc(CSc2nnc([C@@H]3CCCN3)o2)cc1`, for which the inhibition is 24.3% (active).

Turning to `Cc1cccc(C=CC(=O)c2ccc(Cl)cc2)c1`, the inhibition was -1.7% (inactive).

As to `CCc1ccccc1NC(=O)Cc1cn(C)c2ccccc12`, the inhibition was 4.1% (inactive).

In the case of `Oc1ccc(N=Nc2nccs2)c(O)c1`, the inhibition was 35.3% (active).

Regarding `COc1ccc(CNCCCNCc2ccc(OC)c(OC)c2)cc1OC`, the inhibition is 2.53% (inactive).

Consider `Cc1ccc(C(=O)O)cc1S(=O)(=O)NCC1CCCO1` (stereo not drawn), for which the inhibition is -0.69% (inactive).

Turning to `COc1ccc(C(=O)NNc2cc(C)nc(NNC(=O)c3ccc(OC)cc3)n2)cc1`, the inhibition was 24.3% (active).

With `NNC(=O)CSc1nnc(-c2ccccc2)n1-c1ccccc1`, the inhibition was 17.7% (inactive).

As for `CC(=O)N1CCC(C(=O)OCc2ccc(Cl)cc2)(c2ccccc2)CC1`, the inhibition was 7.86% (inactive).

In the case of `Cc1cccc(NC(=S)NCCc2ccc(Cl)cc2)c1C`, the inhibition was 13.9% (inactive).

With `CC(C)(C)c1ccc(C(=O)N2CCN(CCNC(=O)C(=O)Nc3ccc(F)cc3)CC2)cc1`, the inhibition is 0.31% (inactive).

Turning to `COC(=O)c1cc(S(=O)(=O)N2CCC(C(N)=O)CC2)oc1C`, the inhibition is -0.09% (inactive).

Regarding `COc1ccc(C2(CNC(=O)C(c3ccccc3)c3ccccc3)CCOCC2)cc1OC`, the inhibition was -0.88% (inactive).

In the case of `CCCCN(C(=O)CSCc1ccc(C)cc1)c1c(N)n(Cc2ccccc2)c(=O)[nH]c1=O`, the inhibition was 8.05% (inactive).

On to `CCCc1cc(=O)[nH]c(SCc2cc(=O)oc3c(C)c(C)ccc23)n1`, for which the inhibition is -0.37% (inactive).

Consider `COc1cc(CC(=O)Nc2nc(-c3ccc(F)c(F)c3)cs2)cc(OC)c1OC`, for which the inhibition was 1.73% (inactive).

On to `COc1ccccc1C(=O)NCC(=O)OCC(=O)NNC(=O)c1ccc(Br)cc1`, for which the inhibition was 4.05% (inactive).

Regarding `O=C(Nc1ccc(F)cc1)C1CCCN(S(=O)(=O)c2ccc(-n3cnnn3)cc2)C1` (stereo not drawn), the inhibition was 0.34% (inactive).

Take `Cc1ccc(S(=O)(=O)NCCCn2ccnc2)cc1C(=O)NC(C)C`: the inhibition is 2.08% (inactive).

Regarding `CCOc1cc(/C=N/NC(=O)CN2CCCCC2)ccc1O`, the inhibition is 1.96% (inactive).

In the case of `CCOC(=O)c1ccccc1OC(=O)Oc1ccccc1C(=O)OCC`, the inhibition was 4.58% (inactive).

Consider `O=C(O)c1ccc(NN=CC2=C(N3CCOCC3)/C(=C/c3ccccc3)CC2)cc1`, for which the inhibition was -2.37% (inactive).

With `Nc1scc(-c2ccncc2)c1Cl`, the inhibition is 89.9% (active).

Consider `NC(=O)COc1ccc(/C=N/NC(=O)C2CCCN2S(=O)(=O)c2ccc(Cl)cc2)cc1` (stereo not drawn), for which the inhibition is 2.71% (inactive).

Regarding `O=C1N[C@@H](c2ccccc2)COC(=O)[C@H](Cc2ccc(F)cc2)C/C=C\C[C@@H]1CC(=O)N(CCO)Cc1ccccc1`, the inhibition is 4.49% (inactive).

Take `CSCCC(NC(=O)COc1ccccc1)C(=O)N1CCN(c2cccc(C(F)(F)F)c2)CC1` (stereo not drawn): the inhibition is 7.1% (inactive).

On to `COc1ccc2c(c1)c(=Cc1ccc(N(C)C)cc1)c1cc(-c3ccccc3)[n+](C)n12`, for which the inhibition was -27.4% (inactive).

As to `O=C(CN1C(=O)NC(Cc2ccccc2)(Cc2ccccc2)C1=O)NCC1CCCCC1`, the inhibition is 24.3% (active).

Consider `CC1(C)Cc2ccccc2/C(=C/C(=O)c2ccccc2)N1`, for which the inhibition is -0.07% (inactive).

For `COc1ccc(/C(N)=N/OC(=O)CCCc2ccccc2)cc1`, the inhibition was 6.71% (inactive).

`CC(NC(=S)Nc1ccc(S(N)(=O)=O)cc1)c1ccc2c(c1)OCO2` (stereo not drawn): the inhibition is 27.8% (active).

In the case of `CCc1c(C)n([O-])c2c([n+]1=O)CCCCC2`, the inhibition was 7.72% (inactive).

On to `Cc1c(C)c2c(OCC(=O)N[C@@H](C(=O)O)c3ccccc3)cc3c(c2oc1=O)CCC(C)(C)O3`, for which the inhibition is 38% (active).

As to `Cc1ccc(O)c(CNc2nc3ccccc3[nH]2)c1`, the inhibition is 0.09% (inactive).

As for `COc1ccc(C(=O)NNC(=O)c2cc(C)[nH]n2)cc1`, the inhibition was 5.54% (inactive).

In the case of `COCCn1c(Cc2cccn2C)nnc1SCC(=O)Nc1nccs1`, the inhibition was -1.79% (inactive).

Consider `C/C(=N\NC(=O)Cc1ccccc1[N+](=O)[O-])c1cccnc1`, for which the inhibition is 4.87% (inactive).

With `C=CCn1c(-c2ccc3[nH]c(C)c(C)c3c2)n[nH]c1=S`, the inhibition was -1.88% (inactive).

For the molecule `CC(NC(=O)COC(=O)c1cc(=O)[nH]c2ccccc12)c1ccccc1` (stereo not drawn), the inhibition is 6.8% (inactive).

With `O=C1NC[C@@H](c2ccccc2)OC(=O)[C@H](Cc2ccc(F)cc2)CC/C=C/C[C@H]1CC(=O)N(CCO)Cc1ccccc1`, the inhibition is 53.8% (active).

In the case of `O=C(c1ccc(Cl)c(S(=O)(=O)N2CCCCC2)c1)N1CCCCCC1`, the inhibition was -0.08% (inactive).

On to `Cc1cc(=O)oc2c3c(cc(OCC(=O)NCCC(=O)N[C@@H](C)C(=O)O)c12)OC(C)(C)CC3`, for which the inhibition was 2.72% (inactive).

As to `CC1=CC(=NNS(=O)(=O)c2ccc([N+](=O)[O-])cc2)CC(C)(C)C1`, the inhibition was 31.9% (active).

Consider `O=C(CCS(=O)(=O)c1ccc(Br)cc1)NCCc1ccc(Cl)cc1`, for which the inhibition was 25.1% (active).

Take `COc1ccc(S(=O)(=O)NCCc2cc3ccc(C)c(C)c3[nH]c2=O)cc1`: the inhibition was 24.7% (active).

With `Cc1nn(-c2ncccn2)c2c1C(=O)CC(C)(C)C2Br` (stereo not drawn), the inhibition was 3.5% (inactive).

As for `Cc1ccsc1C(=O)NNC(=O)COc1ccc(Br)cc1`, the inhibition was 24.9% (active).

For `Cc1ccc(C(=O)CN2C(=O)NC3(CCOc4ccccc43)C2=O)s1` (stereo not drawn), the inhibition is -1.4% (inactive).

For `CCOC(=O)C1CCN(C(=O)Nc2ccc(Cl)cc2)CC1`, the inhibition is 2.4% (inactive).

Regarding `Cc1ccc(C(=O)COC(=O)CCN2C(=O)C3C4CC(C(Br)C4Br)C3C2=O)cc1` (stereo not drawn), the inhibition was -1.23% (inactive).

On to `Cc1cccc(OCCNC(=S)NC(=O)c2cccnc2)c1`, for which the inhibition was -2.68% (inactive).

For the molecule `COc1ccc(C(=O)CSc2nnc(NC(=O)C3CC(=O)N(c4cccc(OC)c4)C3)s2)cc1` (stereo not drawn), the inhibition is -6.09% (inactive).

Take `CC(C)CNC(=O)C1CCCN(S(=O)(=O)c2ccc(-n3cnnn3)cc2)C1` (stereo not drawn): the inhibition was 5.01% (inactive).

Consider `C=CCn1c(C(C)NC(=O)CC)nc2ccccc21` (stereo not drawn), for which the inhibition is 0.58% (inactive).

For `Cc1ccc(S(=O)(=O)NC2CCCCCC2)cc1`, the inhibition is 11.5% (inactive).

Regarding `O=C(O)CCCCCCCCCC[n+]1ccccc1`, the inhibition is 1.11% (inactive).

Take `COc1cc(C(=O)N2C(=O)c3cccc(N)c3C2=O)cc(OC)c1OC`: the inhibition is 1.13% (inactive).

As for `CN(CCCNC(=O)CN1C(=O)CC(C)(C)S(=O)(=O)c2ccccc21)C1CCCCC1`, the inhibition is 5.24% (inactive).

Regarding `CCNC(=S)NNC(=O)Cc1ccccc1`, the inhibition was 0.2% (inactive).

For the molecule `Cc1ccc(S(=O)(=O)n2oc(=O)c(C3CCCCC3)c2N)cc1`, the inhibition is 30.4% (active).

Consider `CCOC(=O)C1(Cc2ccccc2C)CCCN(C(=O)c2ccc(COC)o2)C1` (stereo not drawn), for which the inhibition is 5.55% (inactive).

As to `Cc1ccsc1-c1nc(CSCC(=O)NCCN2CCCC2)c(C)o1`, the inhibition was 0.8% (inactive).

On to `CCOC(=O)C1Sc2[nH]c(=O)sc2C(c2ccc(Cl)cc2)C1C(=O)OCC` (stereo not drawn), for which the inhibition is 27% (active).

Take `CC1=NN(/C(=N\c2nnc(C)s2)Nc2ccccc2)[C@H](c2ccc(C)cc2)S1`: the inhibition is 6.77% (inactive).

As for `CC(Oc1ccc(Cl)cc1)C(=O)Nc1ncccn1` (stereo not drawn), the inhibition is 5.55% (inactive).

`Nc1ccc2c(c1)C(=Cc1cccnc1)c1ccccc1-2`: the inhibition is 6.17% (inactive).

For `O=[N+]([O-])c1ccc(NS(=O)(=O)c2ccccc2)c(Cl)c1`, the inhibition is 1.95% (inactive).

`Cc1ccc(OCCNC(=O)CCNS(=O)(=O)c2ccc(Br)cc2)cc1`: the inhibition is 24.2% (active).

In the case of `COc1ccc(-c2c(C)cc3oc(=O)cc(-c4ccccc4)c3c2C)cc1C=O`, the inhibition was -1.53% (inactive).

Consider `CCOC(=O)[C@H]1[C@H]2COc3ccccc3[C@@H]2N2C(=O)CN(Cc3ccccc3)C(=O)[C@@]12C`, for which the inhibition is -3.13% (inactive).

As to `O=C(/C=C/c1ccccc1[N+](=O)[O-])OCC(=O)N1CCCC1`, the inhibition is 0.91% (inactive).

Consider `CC(=O)c1c(C)[nH]c(C(=O)Nc2cc(S(=O)(=O)N(C)C)ccc2C)c1C`, for which the inhibition was 2.08% (inactive).

Turning to `CN(O)C(=S)c1ccccc1`, the inhibition is -1.16% (inactive).

Regarding `COC(=O)C1=C(N)Oc2c(oc(CO)cc2=O)C1c1c(F)cccc1Cl` (stereo not drawn), the inhibition was 0.05% (inactive).

Regarding `C=C(C)c1cccc(C(C)(C)NC(=O)NC2CCCC2)c1`, the inhibition was 4.81% (inactive).

For `CC(C)Cn1c(N2CCN(C(=O)/C=C/c3ccccc3)CC2)nc2ccccc21`, the inhibition is 28.8% (active).

Regarding `CCCSc1nsc(N)n1`, the inhibition is 3.46% (inactive).

Take `O=C1COc2ccc(S(=O)(=O)Nc3ccc(OC(F)(F)F)cc3)cc2N1`: the inhibition was 41.6% (active).

For the molecule `O=C(Oc1ccc2c(c1)CCC2)N1CCOCC1`, the inhibition was 2.56% (inactive).

On to `CCn1cc(C(=O)NC2CCCCCC2)c(=O)c2cc(S(=O)(=O)N3CCCCC3)ccc21`, for which the inhibition is 0.07% (inactive).

As to `Cc1cccc(OCCNC(=O)CSc2ccc(C(F)(F)F)cc2[N+](=O)[O-])c1`, the inhibition is 27.4% (active).

Take `COC(=O)[C@@]1(C)[C@H]2C(=O)N(Cc3ccccc3)C(=O)[C@H]2[C@H]2CN=C(SCC3CC3)N21`: the inhibition was 2.74% (inactive).

Take `COCC1CCCN(Cc2nc(-c3ccc4c(c3)OCO4)no2)C1` (stereo not drawn): the inhibition was 3.45% (inactive).

For `Cc1ccc(SCC(=O)Nc2ncc(C)s2)cc1`, the inhibition was 26.1% (active).

`O=C(c1cccc(F)c1)N1CCC(O)(c2cccnc2)CC1`: the inhibition is 1.64% (inactive).

For `CN(CCOc1ccccc1)Cc1nc2cc(Cl)ccc2c(=O)[nH]1`, the inhibition was -0.52% (inactive).

Turning to `C=CCn1c(SCC(=O)NC)nnc1C12CC3CC(CC(C3)C1)C2`, the inhibition is 4.85% (inactive).

`CC(=O)N1CCN(S(=O)(=O)c2cccc(C(=O)NC3CCC(C)CC3)c2)CC1` (stereo not drawn): the inhibition was 5.89% (inactive).

As for `O=C(CCNS(=O)(=O)c1ccc(Br)cc1)NCC1CCCO1` (stereo not drawn), the inhibition was 7.29% (inactive).

As to `CCOc1cc(/C=C(/C#N)c2ccc(Cl)cc2)cc(Cl)c1OCC(=O)O`, the inhibition was 71.1% (active).

As to `O=C(N/N=C/c1cccnc1)c1ccc(NC(=O)c2ccc(F)cc2)cc1`, the inhibition was -2.15% (inactive).

For the molecule `Cc1ccc(S(=O)(=O)N2CCC(C(=O)N[C@@H](C)C(=O)NCc3ccco3)CC2)cc1`, the inhibition is 4.6% (inactive).

What is called inhibition is the drop in the measured response relative to a control, in per cent.
